Data: ChEMBL document CHEMBL5724796, “Tm Shift (DSF) assay results for EUbOPEN Chemogenomics Library” (2024)
Residues, ends and D or L forms follow the SMILES beside them.

Tests used:
Conditions in all cases: Compound concentration 20.0 uM
[1] = target: Tyrosine-protein kinase ABL1 (Homo sapiens) (UniProt P00519)
[2] = target: Bromodomain-containing protein 4 (Homo sapiens) (UniProt O60885)
[3] = target: Cyclin-dependent kinase 2 (Homo sapiens) (UniProt P24941)
[4] = target: Casein kinase I isoform delta (Homo sapiens) (UniProt P48730)
[5] = target: Glycogen synthase kinase-3 beta (Homo sapiens) (UniProt P49841)
[6] = target: Mitogen-activated protein kinase 1 (Homo sapiens) (UniProt P28482)
[7] = target: T1, Aurora kinase A (Homo sapiens) (UniProt O14965)
T1 sequence (whole entry): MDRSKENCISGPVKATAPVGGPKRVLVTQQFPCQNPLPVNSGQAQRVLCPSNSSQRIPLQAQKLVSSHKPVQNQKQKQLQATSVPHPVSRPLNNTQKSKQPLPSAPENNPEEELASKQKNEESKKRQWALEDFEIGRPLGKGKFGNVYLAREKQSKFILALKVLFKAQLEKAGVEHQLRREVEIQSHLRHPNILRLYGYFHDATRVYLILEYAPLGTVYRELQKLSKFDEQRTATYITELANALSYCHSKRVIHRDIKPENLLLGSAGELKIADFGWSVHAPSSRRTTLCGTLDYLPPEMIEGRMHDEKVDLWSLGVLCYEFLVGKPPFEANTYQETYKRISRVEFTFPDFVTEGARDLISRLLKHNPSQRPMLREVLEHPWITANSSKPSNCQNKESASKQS

[8] = target: T2, Transcription intermediary factor 1-alpha (Homo sapiens) (UniProt O15164)
T2 sequence (whole entry): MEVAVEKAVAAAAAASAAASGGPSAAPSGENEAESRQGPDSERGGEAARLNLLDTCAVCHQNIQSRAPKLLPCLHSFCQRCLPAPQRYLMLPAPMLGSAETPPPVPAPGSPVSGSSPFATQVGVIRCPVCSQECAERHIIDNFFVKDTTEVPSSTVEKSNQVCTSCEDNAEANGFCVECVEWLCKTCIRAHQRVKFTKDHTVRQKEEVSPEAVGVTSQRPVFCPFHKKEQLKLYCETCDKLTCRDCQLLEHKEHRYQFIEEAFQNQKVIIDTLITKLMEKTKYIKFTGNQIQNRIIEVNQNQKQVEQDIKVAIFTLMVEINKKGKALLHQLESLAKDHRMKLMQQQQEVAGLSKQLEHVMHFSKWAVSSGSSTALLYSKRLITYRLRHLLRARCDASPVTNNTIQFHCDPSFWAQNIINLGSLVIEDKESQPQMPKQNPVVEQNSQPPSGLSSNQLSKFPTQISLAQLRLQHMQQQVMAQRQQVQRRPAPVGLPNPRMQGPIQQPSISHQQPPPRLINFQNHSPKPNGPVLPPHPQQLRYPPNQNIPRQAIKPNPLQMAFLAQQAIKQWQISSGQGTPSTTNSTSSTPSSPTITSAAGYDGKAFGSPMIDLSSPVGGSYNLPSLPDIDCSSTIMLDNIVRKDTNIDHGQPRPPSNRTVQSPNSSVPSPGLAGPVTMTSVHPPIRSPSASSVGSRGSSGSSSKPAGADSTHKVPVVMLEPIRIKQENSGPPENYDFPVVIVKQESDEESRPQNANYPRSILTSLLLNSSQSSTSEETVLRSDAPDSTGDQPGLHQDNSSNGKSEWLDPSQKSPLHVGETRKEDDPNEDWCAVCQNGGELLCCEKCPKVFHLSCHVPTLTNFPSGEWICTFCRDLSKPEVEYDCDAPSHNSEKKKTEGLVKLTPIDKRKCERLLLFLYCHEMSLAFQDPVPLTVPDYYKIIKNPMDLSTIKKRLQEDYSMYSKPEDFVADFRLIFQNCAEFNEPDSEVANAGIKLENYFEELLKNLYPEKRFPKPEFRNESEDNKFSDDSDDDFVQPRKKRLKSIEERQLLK

Chain of Mitogen-activated protein kinase 1 (Homo sapiens) (P28482 whole entry): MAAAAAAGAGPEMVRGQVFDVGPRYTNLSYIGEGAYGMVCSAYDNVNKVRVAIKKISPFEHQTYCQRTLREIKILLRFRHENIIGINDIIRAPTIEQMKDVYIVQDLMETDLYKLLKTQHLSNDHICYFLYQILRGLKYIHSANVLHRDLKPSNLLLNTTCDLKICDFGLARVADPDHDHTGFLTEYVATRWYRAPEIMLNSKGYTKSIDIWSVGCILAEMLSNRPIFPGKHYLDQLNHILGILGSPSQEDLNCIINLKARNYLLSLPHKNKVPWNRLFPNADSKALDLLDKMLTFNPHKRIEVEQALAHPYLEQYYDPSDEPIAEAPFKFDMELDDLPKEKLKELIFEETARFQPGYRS
Chain of Casein kinase I isoform delta (Homo sapiens) (P48730 whole entry, looked up, canonical isoform): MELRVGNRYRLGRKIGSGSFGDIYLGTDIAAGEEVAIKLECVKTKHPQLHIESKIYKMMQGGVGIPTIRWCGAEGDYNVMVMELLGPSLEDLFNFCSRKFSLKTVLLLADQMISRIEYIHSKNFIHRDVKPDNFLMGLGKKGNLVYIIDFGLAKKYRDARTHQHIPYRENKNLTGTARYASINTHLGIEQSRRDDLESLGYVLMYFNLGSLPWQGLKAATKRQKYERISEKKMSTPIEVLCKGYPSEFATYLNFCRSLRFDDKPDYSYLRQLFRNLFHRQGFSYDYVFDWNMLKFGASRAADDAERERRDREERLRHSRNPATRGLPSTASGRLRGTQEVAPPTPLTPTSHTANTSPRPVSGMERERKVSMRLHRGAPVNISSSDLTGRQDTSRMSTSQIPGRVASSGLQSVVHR
Chain of Glycogen synthase kinase-3 beta (Homo sapiens) (P49841 whole entry, looked up): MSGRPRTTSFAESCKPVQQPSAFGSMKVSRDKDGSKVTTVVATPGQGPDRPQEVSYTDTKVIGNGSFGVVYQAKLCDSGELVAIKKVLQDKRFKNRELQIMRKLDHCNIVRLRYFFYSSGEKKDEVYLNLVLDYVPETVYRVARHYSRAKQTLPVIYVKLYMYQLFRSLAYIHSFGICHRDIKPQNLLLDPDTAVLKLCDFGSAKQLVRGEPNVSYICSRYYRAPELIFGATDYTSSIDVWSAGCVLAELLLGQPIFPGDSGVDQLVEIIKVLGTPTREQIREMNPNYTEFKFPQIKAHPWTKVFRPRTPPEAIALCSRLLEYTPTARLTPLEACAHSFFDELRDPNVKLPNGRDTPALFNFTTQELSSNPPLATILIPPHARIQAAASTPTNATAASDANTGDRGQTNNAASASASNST
Chain of Tyrosine-protein kinase ABL1 (Homo sapiens) (P00519 whole entry): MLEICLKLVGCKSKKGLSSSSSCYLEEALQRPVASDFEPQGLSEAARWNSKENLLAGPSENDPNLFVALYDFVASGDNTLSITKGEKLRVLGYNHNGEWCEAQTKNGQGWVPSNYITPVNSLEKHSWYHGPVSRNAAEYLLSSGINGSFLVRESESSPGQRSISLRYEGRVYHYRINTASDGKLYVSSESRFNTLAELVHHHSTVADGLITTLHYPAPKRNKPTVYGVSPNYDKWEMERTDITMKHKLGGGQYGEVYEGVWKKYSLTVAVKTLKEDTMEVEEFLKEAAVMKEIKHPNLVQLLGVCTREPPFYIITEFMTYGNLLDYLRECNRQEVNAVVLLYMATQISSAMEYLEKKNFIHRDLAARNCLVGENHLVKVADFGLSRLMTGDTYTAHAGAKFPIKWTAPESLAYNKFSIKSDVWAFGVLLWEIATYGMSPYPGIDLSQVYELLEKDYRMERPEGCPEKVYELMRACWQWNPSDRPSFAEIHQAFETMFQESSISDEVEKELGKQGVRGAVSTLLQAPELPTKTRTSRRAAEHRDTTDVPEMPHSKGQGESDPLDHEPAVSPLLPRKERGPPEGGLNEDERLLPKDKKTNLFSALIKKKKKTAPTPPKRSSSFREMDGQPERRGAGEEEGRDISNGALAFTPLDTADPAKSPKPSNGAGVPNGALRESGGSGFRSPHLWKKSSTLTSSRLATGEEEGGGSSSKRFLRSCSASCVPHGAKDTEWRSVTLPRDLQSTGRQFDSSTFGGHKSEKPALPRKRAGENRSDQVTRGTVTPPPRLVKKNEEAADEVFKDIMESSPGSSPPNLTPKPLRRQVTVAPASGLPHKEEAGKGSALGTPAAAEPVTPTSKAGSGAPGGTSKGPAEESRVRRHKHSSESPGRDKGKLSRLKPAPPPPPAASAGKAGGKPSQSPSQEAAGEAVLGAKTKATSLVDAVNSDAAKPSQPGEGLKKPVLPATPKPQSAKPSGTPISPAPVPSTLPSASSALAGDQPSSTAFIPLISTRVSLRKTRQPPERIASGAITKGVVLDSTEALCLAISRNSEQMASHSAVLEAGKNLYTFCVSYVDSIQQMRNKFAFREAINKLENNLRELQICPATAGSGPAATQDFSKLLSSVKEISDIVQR

SMILES	ΔTm [1] [°C]	ΔTm [2] [°C]	ΔTm [3] [°C]	ΔTm [4] [°C]	ΔTm [5] [°C]	ΔTm [6] [°C]	ΔTm [7] [°C]	ΔTm [8] [°C]
CC(=O)C(=Cc1cc(O)c(O)c([N+](=O)[O-])c1)C(C)=O	0.06	0.74	0.04	-0.82	-0.72	0.27	0.07	0.21
O=C1COc2c(cccc2[C@@H](O)CNCCN(C(=O)CCNCCc2ccc(Cl)c(Cl)c2)C2CCCCC2)N1	0.38	-1.19	0.73	0.16	0.42	0.56	-1.62	1.39
NC(=O)c1cnc(N[C@@H]2CCCC[C@@H]2N)nc1Nc1cccc(-n2nccn2)c1	3.49	-1.09	5.92	6.3	5.98	4.33	2.17	0.1
O=c1[nH]c(CS[C@H]2CC[C@H](O)CC2)nc2cc(OCC3CC3)cc(F)c12	0.58	-1.62	-0.32	-5.43	0	0.1	-0.76	-0.56
CN(C)Cc1ccc(-c2nc3cccc4c3n2CCNC4=O)cc1	0.45	0.14	0.42	-0.01	1.99	0.01	-0.64	0.79
N#Cc1ccc(Nc2cnccc2SCc2ccccc2C(=O)O)c2ccccc12	0.28	1.65	0.57	-0.12	0	0.32	-0.47	1.31
CC#C[C@]1(O)CC[C@H]2[C@@H]3CCC4=CC(=O)CCC4=C3[C@@H](c3ccc(N(C)C)cc3)C[C@@]21C	0.11	-2.39	-0.02	0.02	-1.3	-0.7	-1.55	-0.92
O=C(NCC(=O)N1CCCCC1)Nc1ccc2nnsc2c1	0.46	-0.58	0.28	0.06	0.23	-0.52	-0.71	0.08
CN1CCc2c(n(Cc3ccc(C(=O)NO)cc3)c3ccccc23)C1	0.24	-1.44	0.56	-0.06	-0.89	0.14	-0.37	-1.21
COc1ccc(-c2ccc3c(c2)COC3=O)n2nc(C3(C(=O)OCC(C)C)CC3)nc12	0.4	2.58	0.54	0.04	-0.38	1.36	-1.67	0.5
C[C@H]1CO[C@@H]2Cn3cc(C(=O)NCc4ccc(F)cc4F)c(=O)c(O)c3C(=O)N12	0.13	-2.15	0.09	-0.04	-0.88	0.4	-0.95	0.47
O=c1c2nnc(C3CCOCC3)n2cc(Br)n1CC1CCCC1	0.74	-2.93	0.35	-0.32	-0.29	0.23	-1.77	-0.67
COc1ccc(-c2ccc(-c3cn(C(=O)N4CCCCC4c4ccccc4)nn3)cc2)cc1 (stereo not given)	0.38	-2.64	0.04	-0.53	-1.61	-0.45	-1.09	-0.5
N#C[C@@H]1CCCN1C(=O)CNC(=O)c1ccnc2ccc(OCCCN3CCN(C(=O)CN4CCN(CC(=O)O)CCN(CC(=O)O)CCN(CC(=O)O)CC4)CC3)cc12	0.75	-2.94	0.18	-0.3	-0.21	0.66	-2.4	0.33
O=C(O)C1CCCN(CCC=C(c2ccccc2)c2ccccc2)C1 (stereo not given)	0.13	-2.59	0	-0.19	-0.66	0.13	-2.34	-1.2
O=C(N(CCc1ccccc1)C1CCCCC1)n1ncc(-c2ccc(OC(F)(F)F)cc2)n1	-0.68	-2.75	0.18	0.03	-3.35	0.11	-1.75	0.14
CC/C(=C(/c1ccc(/C=C/C(=O)O)cc1)c1ccc2[nH]ncc2c1)c1ccc(F)cc1Cl	-5.16	-0.16	-3.66	-4.37	3.37	0	1.69	0
CS(=O)(=O)Nc1ccc2oc3c(OC(F)F)ccc(C(=O)Nc4c(Cl)cncc4Cl)c3c2c1	0.6	-1.02	-0.16	-1.11	-0.39	0.24	-1.56	0.09
Oc1nc(-c2ccc(C(F)(F)F)cc2)nc2c1CSCC2	0.58	-2.75	0.01	-0.13	0.44	0.11	-2.41	-0.56
CC[C@H](C)[C@H](NC(=O)[C@H](CCC(=O)O)NC(=O)[C@@H](NC(C)=O)C(C)C)C(=O)N[C@H](C=O)CC(=O)O (Ac-VEID-aldehyde)	-0.05	-2.59	-0.23	-0.08	-0.35	-0.47	-1.47	-0.43
